According to PubChem BioAssay AID894 (National Center for Advancing Translational Sciences (NCATS), 2007):
Hit rate of the full screen: of about 150,000 compounds, about 6,500 (4.3%) were called active. Roughly 12% stayed inconclusive and do not appear here. Calls follow the shape of the dose curve; as a rule, active = well fitted inhibition curve with a large enough effect (not every such curve was filed as active); inconclusive = small, poorly fitted or top-dose-only effect, or another doubt; inactive = no such curve, though single readings can be large or run the other way. The full list was thinned out, with actives kept by preference.

biological target: 15-hydroxyprostaglandin dehydrogenase [NAD(+)] (Homo sapiens) (UniProt P15428); assay: qHTS Assay for Inhibitors of HPGD (15-Hydroxyprostaglandin Dehydrogenase); settings: purified HPGD, NADH fluorescence kinetic, PGE2 substrate; activity change, negative = inhibition: active compounds read low
Procedure, shortened: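 NADH formation kinetics: reaction with 30 uM PGE2 and 1 mM NAD+ (final), 20 nM enzyme, Tris-HCl pH 8 with Tween 20, after 15 min compound preincubation at room temperature. Fluorescence change, last versus first of five reads.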
% is scaled to controls: 0 for no effect and ±100 for the full control effect; potency is read from the fitted curve at half-maximal effect.

15-hydroxyprostaglandin dehydrogenase [NAD(+)] (Homo sapiens), sequence (P15428 whole entry, looked up): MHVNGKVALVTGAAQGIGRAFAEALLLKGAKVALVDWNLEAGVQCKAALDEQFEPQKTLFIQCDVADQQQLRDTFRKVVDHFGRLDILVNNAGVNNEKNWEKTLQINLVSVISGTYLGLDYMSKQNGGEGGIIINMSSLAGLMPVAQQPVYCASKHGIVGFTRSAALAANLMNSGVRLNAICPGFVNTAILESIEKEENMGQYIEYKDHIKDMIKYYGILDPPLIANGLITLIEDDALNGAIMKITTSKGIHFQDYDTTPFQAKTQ

Activity change, negative = inhibition, inactive:
COC(=O)c1c(NC(=O)CN2C(=O)NC(CCc3ccccc3)C2=O)sc2c1CCCCC2 (configuration not stated) -23.3%
COc1ccc(C(C(=O)NC2CCCCC2)N(C(=O)CCl)c2ccccc2Cl)cc1 (configuration not stated) -4.95%
COc1cc(NC(=O)c2ccccc2NS(=O)(=O)c2ccc(Cl)s2)cc(OC)c1 -5.94%
Cc1ccccc1NC(=S)Nc1cccc([N+](=O)[O-])c1 -3.09%
CNS(=O)(=O)c1ccc(N2CCCC2=O)c([N+](=O)[O-])c1 -12.5%
OC[C@H]1O[C@@H](n2cnc3c(N[C@H]4CC5CCC4C5)ncnc32)[C@H](O)[C@@H]1O (some centres not stated) -25%
CCNc1nc(NC(C)C)nc(N2CC(=O)N(CC(=O)OCC)C2=N)n1 -1.19%
CCCN=C1NC(=O)C(CC(=O)NCCc2ccc(OC)c(OC)c2)S1 (configuration not stated) -5.13%
CC(C)(C)c1ccc(C(=O)NCCC(=O)NCc2ccco2)cc1 -15.3%
CCOC(=O)c1nnn(-c2nonc2-n2cccc2)c1CN1CCOCC1 -13.3%
O=C(COC(=O)/C=C/c1cccc(Cl)c1)NCCc1ccccc1 -5.17%
CCc1cccc(NC(=O)CCC(=O)O)c1 6.1%
O=S(=O)(NCCSc1ccccn1)c1ccc(Cl)cc1 -1.01%
CCCCOC(=O)c1ccc(NC(c2ccc(C)cc2)P(=O)(OC)OC)cc1 (configuration not stated) -21.8%
Cc1ccc(-n2c(C)cc(C(=O)CSc3nnc4ccccn34)c2C)cc1 -16.1%
CC1=C2[C@@H](O)[C@H]([C@@H](C)C(=O)NCCC(C)C)CC[C@@]2(C)C=CC1=O -7.81%
COC(=O)Cc1ccc(NC(=S)NCc2ccc(Cl)cc2)cc1 -8.96%
N/C(=N\OC(=O)CC1CCCCC1)c1ccccc1 -21.9%
Cc1ccc(C(c2nnnn2CS(=O)(=O)c2ccc(C)cc2)N2CCC(C(N)=O)CC2)cc1 (configuration not stated) -7.21%
CCOC(=O)c1sc(NC(=O)CSc2ncccn2)c(C#N)c1C -17.5%
CCOC(=O)c1nc(-c2ccc3c(c2)OCO3)[nH]c1C -11.1%
CC(=O)Nc1ccc(S(=O)(=O)NCCc2ccccc2)cc1 -7.41%
CC/C=C\C/C=C\C/C=C\C/C=C\C/C=C\C/C=C\CCC(=O)NC(C)C(=O)O (configuration not stated) -6.96%
COC(=O)C/C=C/[C@@H](C)[C@H](NC(=O)OCC(Cl)(Cl)Cl)c1ccccc1 -2.46%
C=CCN1c2ccccc2[C@]23C[C@@H](C(=O)OC)N(S(=O)(=O)c4ccc([N+](=O)[O-])cc4)C2=NC(C(=O)OC)=C(C(=O)OC)[C@H]13 -18.4%
CC(=O)NC1=NN(C(C)=O)C(C)(c2ccc(C)cc2)S1 (configuration not stated) -5.01%
CCOc1cc(CNCc2ccccn2)ccc1OCC(=O)NC(C)(C)C -9.37%
Cc1ccc(/C=N/NC(=O)CNC(=O)COc2ccccc2)o1 -5.29%
CCCCOc1ccc(C(=O)NCc2ccncc2)cc1 -5.73%
COc1ccc(C/C(C)=N/NC(=O)c2ccncc2)cc1 -13.4%
O=C(C/C(=N\NC(=O)c1ccccc1Br)C(F)(F)F)c1cccs1 -18.1%
Cc1ccc(Cn2ccc(NC(=O)c3cc(C(C)C)on3)n2)cc1 -19.4%
CC(=O)N1c2ccccc2N(Cc2ccc([N+](=O)[O-])cc2)C(=O)C1(C)C -6.13%
c1ccc(CSc2nnc(-c3ccco3)n2Cc2ccccc2)cc1 -25.4%
Cc1ccc(NC(=O)NC(=O)N(C2CCCCC2)S(=O)(=O)c2ccccc2)cc1 -16%
CCCc1nnc(NC(=O)c2cccs2)s1 -3.96%
Cc1c(NC(=O)CCCOc2ccccc2)cccc1[N+](=O)[O-] -12.9%
Nc1nc(CC(=O)CSc2ccc(Cl)cc2)nc(Nc2ccc(F)cc2)n1 -7.75%
Cc1sc2nc(CSCC(=O)Nc3c(Cl)cccc3Cl)[nH]c(=O)c2c1C -14%
CC(C)c1ccc(/C=C/C(=O)NNC(=O)c2cccnc2)cc1 -6.71%
C=CC1=C2C=C(C3CC3)N(CC(C)C)C=C2C(=O)C(C)(OC(=O)c2ccco2)C1=O (configuration not stated) -3.22%
O=C(NNC(=S)NCc1ccccc1)c1ccc(OC(F)F)cc1 -6.63%
O=C(NC(=S)NC1CCSC1=O)c1ccccc1F (configuration not stated) -13.4%
Cc1ccc(S(=O)(=O)N(NC2=NS(=O)(=O)c3ccccc32)C(=O)c2ccccc2)cc1 -7.36%
COc1cc(OC)cc(-c2nc3ccccc3c(=O)n2NC(=O)c2cccnc2Cl)c1 -8.81%
O=C1C=C(c2ccccc2)CCC1 -3.18%
O=C(COC(=O)CCC(=O)c1cccs1)NCc1ccco1 -9.26%
Cc1ccc(-c2csc3nnc(SCC(=O)NCc4ccco4)n23)cc1 -10.8%
O=C(NC1CCCCC1)c1cc([N+](=O)[O-])ccc1N1CCOCC1 -0.536%
Cc1c(NS(=O)(=O)c2ccc(NC3CCCC3)c([N+](=O)[O-])c2)c(=O)n(-c2ccccc2)n1C -7.49%
COc1ccc(CNC(=O)CCCn2nc(C)c([N+](=O)[O-])c2C)cc1 -13.5%
COC(=O)c1ccc(COC(=O)c2c(C)nn(Cc3ccccc3Cl)c2Cl)o1 -23%
CC(=O)NC1=NN(C(C)=O)C(C)(CCS(=O)(=O)c2ccc(Cl)c(Cl)c2)S1 (configuration not stated) -9.18%
C#CCNc1nc(C(C)C)nc2c1nnn2Cc1ccccc1F -2.63%
CC(=O)Nc1ccc(NC(=O)C(C)OC(=O)c2ccccc2C(=O)c2ccc(Cl)c([N+](=O)[O-])c2)cc1 (configuration not stated) -2.62%
Cc1cccc(NC(=O)c2sc3nc4c(c(-c5ccco5)c3c2N)CCC4)c1 -21.6%
CNC(=S)N1CCN(c2ccccn2)CC1 -14%
COc1ccc(C(=O)COC(=O)c2ccc3ccccc3n2)cc1 -15.3%
O=C(Nc1ccc(Cl)cc1)c1ccsn1 -18.4%
C=CCn1c(SCC(=O)Nc2nc3ccccc3s2)nnc1-c1ccccc1O -10.2%
COc1cc(/C=C(/NC(=O)c2ccc(Cl)cc2Cl)C(=O)O)cc(OC)c1OC -5.89%
Cc1ccc(C(=O)c2c(NC(=O)c3ccncc3)sc3c2CCCC3)cc1 -22.2%
N#Cc1ccccc1Sc1ccccc1C(=O)OCC(=O)NC1CCCCC1 -19.1%
CCCCNC(=O)C1CCC(CNS(=O)(=O)c2ccc(NC(C)=O)cc2)CC1 (configuration not stated) -26.6%
COC(C(=O)NCc1ccccc1C)c1ccccc1 (configuration not stated) -8.94%
CCC(C)NC(=O)c1ccccc1NC(=O)c1ccccc1N(C)S(C)(=O)=O (configuration not stated) 1.34%
Cc1ccc(SCC(=O)Nc2ccc3c(c2)OCCO3)cc1 -4%
O=C(Nc1cccc(C(=O)N2CCCC2)c1)c1ccccc1 -13.5%
COc1ccc2c(c1)O[C@@H](c1ccc3c(c1)OCO3)[C@H](OC(=O)NCc1ccco1)C2=O -11.6%
O=c1c2ccccc2c(-c2ccccc2)nn1Cc1ccccc1 -16.5%
CCOC(=O)C1=C(c2ccc(OC)cc2)C(=O)c2ccccc2C1=O -6.53%
NS(=O)(=O)c1ccc(NC(=O)COC(=O)C2(c3ccc(F)cc3)CCCC2)cc1 -17%
CCOC(=O)C1CCCN(C(=O)C2CCN(c3nnc(-n4cccc4)s3)CC2)C1 (configuration not stated) -22.6%
COc1ccc(OCC(=O)N2CCOCC2)cc1 4.8%
O=C(COC(=O)Cc1ccc(F)cc1)Nc1cc(S(=O)(=O)N2CCOCC2)ccc1N1CCCC1 -3.83%
Nc1c(C(=O)NCc2ccccc2)sc2nc3c(cc12)C(=O)CCC3 -24.2%
S=C(NCCCc1cnc[nH]1)NCCCN(Cc1ccc(Cl)c(Cl)c1)c1ccc(Br)cn1 -8.19%
CCOc1ccc(Oc2nc(C)cc(OC)n2)nn1 -6.46%

Potency, active:
O=C(NCc1ccco1)c1cc2sccc2n1Cc1ccc(F)cc1 17.8 µM
CCn1c(CNc2ccc(OC)cc2)nnc1SCC(=O)c1ccc(OC)cc1 14.1 µM
COc1ccccc1-n1cnc2cc(NS(=O)(=O)c3ccccc3)ccc21 14.1 µM
Cc1cccc(-n2c(N)c(C(=O)N3CCN(C)CC3)sc2=S)c1 10 µM
COc1ccc(CN(C(=O)CSc2nnc(-c3ccc(OC)c(OC)c3)o2)c2ccc(F)cc2)cc1 14.1 µM
Cn1c(-c2sc3cc(C(F)(F)F)cnc3c2-c2ccccc2)n[nH]c1=S 31.6 µM
S=c1[nH]nc(SCc2ccccc2Cl)c2[nH]cnc12 1.26 µM
CCCCOc1ccc(C(=O)NCc2ccco2)cc1 15.8 µM
CC1CCCN(C(=O)c2ccc3c(c2)C(=O)N(CCC2=CCCCC2)C3=O)C1 (configuration not stated) 0.891 µM
COC(=O)C(NC(=O)c1ccc(OC)cc1)(Nc1ncc(S(=O)(=O)c2ccc([N+](=O)[O-])cc2)s1)C(F)(F)F (configuration not stated) 15.8 µM
O=C(COc1cccc(F)c1)Oc1ccc(C(=O)c2ccccc2)cc1 7.94 µM
CCOC(=O)c1nnn(-c2nonc2OC)c1-c1ccccc1 8.91 µM
CSc1nc(C)cc(SC(C(C)=O)C(=O)Nc2ccccc2)n1 (configuration not stated) 25.1 µM
Cn1cccc1C(=O)Nc1nccs1 31.6 µM
CC(C)c1ccc(N2CCN(C(=O)c3ccccc3NC(=O)/C=C(\C(=O)O)c3ccccc3)CC2)cc1 35.5 µM
c1ccc(CSc2nnc(-c3ccco3)c(-c3ccco3)n2)cc1 4.47 µM
COc1cc(NC(=S)NNC(=O)CC(C)C)c(OC)cc1Cl 31.6 µM
CCC(C)NC(=O)c1ccc(N2CCC3(CC2)OCCO3)c([N+](=O)[O-])c1 (configuration not stated) 39.8 µM
COc1cc(OC)c(-n2c(C)cc(C=O)c2C)cc1Cl 3.55 µM
